# Screen size: about 210,000 compounds; about 5,900 (2.8%) were called active. Where a call stands in place of a potency, no number is given. Not shown: some 5% with an inconclusive outcome. This is one part of a sample in which actives are shown more often than they occur. Calls come from the whole dose curve; as a rule, active = well fitted activation curve with a large enough effect; inconclusive = small, poorly fitted or top-dose-only effect; inactive = no such curve, though single readings can be large or run the other way.
# Test: qHTS Assay for Enhancers of SMN2 Splice Variant Expression; note: nearly all actives have a fitted effect of over 55% in size
# Conditions: HEK293 SMN2-luciferase splicing reporter, luminescence, 30-36 h; series mostly up to 46.1 µM
# How it was run: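 qHTS luciferase splicing reporter: luminescence rises when SMN2 exon 7 is included in transfected HEK293 cells. Compound exposure lasted 30-36 h at 37C, with 4.5 mM final sodium butyrate as control, followed by a ONE-Glo read.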
# Potency is the fitted concentration of half-maximal effect.
Compound,Potency,"activity change, positive = activation"
COc1ccccc1CNc1ncnc2ccc(-c3c(C)noc3C)cc12,10 µM (active),–
COc1cccc(C(=O)Nc2ccc(N3CCCC3)cc2)c1,8.91 µM (active),–
COCCCNC(=O)c1c(NC(=O)c2cc(=O)c3cc(C)c(C)cc3o2)sc2c1CCCC2,inactive,–
CC(=NCC1CCCO1)c1c(O)[nH]c(=O)[nH]c1=O (configuration not stated),inactive,–
COc1ccc(CNC(=O)CC2Oc3ccc(C)cc3NC2=O)cc1 (configuration not stated),inactive,–
COc1cc(/C=C/C2=CC(C)(C)NC(=S)N2)cc(OC)c1OC,11.2 µM (active),–
COc1c(C)cccc1C(=O)Nc1cc(Cl)ccc1N1CCOCC1,inactive,–
O=C(c1cccc(C(=O)N2CCc3ccccc32)n1)N1CCc2ccccc21,inactive,–
CCc1nn(CCCC(=O)NC(C)c2ccccc2)c(=O)c2cc3occc3n12 (configuration not stated),inactive,–
Cc1cccc(NC(=O)c2cc3c(C)nn(-c4ccccc4)c3s2)c1,inactive,–
Cc1ccc(NC(=O)c2csc3c2CCCC3)cc1,4.47 µM (active),–
CCOc1ccccc1NC(=O)CSc1ncc(S(=O)(=O)c2ccc(C(C)(C)C)cc2)c(=O)[nH]1,inactive,–
Cc1nn(CC(=O)N2CCN(c3cccc(C(F)(F)F)c3)CC2)c(=O)c2cc3sccc3n12,inactive,–
COc1ccc(NC(=O)c2ccc(OC)cc2)cc1,11.2 µM (active),–
CCOC(=O)CSc1nnc(NC(=O)c2cccc(S(=O)(=O)N3CCCCC3)c2)s1,inactive,–
Cc1csc(-c2coc3cc(O[C@@H]4O[C@H](CO)[C@@H](O)[C@@H](O)[C@H]4O)ccc3c2=O)n1,20 µM (active),–
O=C(Cn1c(=S)nc2ccccn21)N1CCc2ccccc2C1,12.6 µM (active),–
COC(=O)c1ccc(OC)c(Cn2c(=O)n(Cc3ccccc3)c(=O)c3c2c2cc(OC)ccc2n3C)c1,inactive,–
CCOc1ccc(Nc2nc(Cl)nc(N3CCN(c4ccc(OC)cc4)CC3)n2)cc1,inactive,–
Cc1ccc(NC(=O)CN2C(=O)C(c3ccc(F)cc3)=NC23CCCCCC3)c(C)c1,inactive,–
O=C(CN1C(=O)COc2ccc(S(=O)(=O)N3CCCCCC3)cc21)N1CCN(c2cccc(C(F)(F)F)c2)CC1,inactive,–
O=c1cc(CSc2ccc(Cl)cc2)nc(N2CCOCC2)[nH]1,inactive,–
Cc1nonc1C(=O)N/N=C/c1ccc(O)cc1,–,1.94% [at 1.84 µM] (inactive)

Compound,Potency,"activity change, positive = activation"
COc1cc(OC)c(C(=O)Nc2ccc(N(C)C)cc2)cc1OC,inactive,–
COc1ccc(/C=C/C(=O)N2CCCC2)cc1OC,inactive,–
COc1ccc(S(=O)(=O)c2c(Nc3cccc(Cl)c3)sc(C(=O)c3ccccc3)c2N)cc1,inactive,–
NC(=O)Cc1nc2scc(-c3ccc(Cl)cc3)c2c(=O)[nH]1,inactive,–
Cc1ccc(NC(=O)CN2c3ccccc3S(=O)(=O)c3ccccc32)cc1F,inactive,–
CCOC(=O)c1c(NC(=O)CCl)sc(C(=O)N(CC)CC)c1C,inactive,–
CCCCN(C)CCNC(=O)C1CCCN(S(=O)(=O)c2cccc3nsnc23)C1 (configuration not stated),inactive,–
CC(C)(C)NC(=O)CSC(=Nc1ccccc1F)NC#N,20 µM (active),–
COc1ccc(C(=O)Nc2nonc2-c2ccc(OC)c(OC)c2)cc1Cl,inactive,–
COc1ccc(C(=O)NCc2cn3ccccc3n2)cc1,inactive,–
COc1ccc(N(C)C(=O)CCS(=O)(=O)c2cccc3nsnc23)cc1,inactive,–
COc1ccc(-c2csc(Cc3nc(O)cs3)n2)cc1,11.2 µM (active),–
Cc1c(N=Nc2ccc(N(C)C)cc2)c(=O)n(-c2ccccc2)n1C,10 µM (active),–
COc1cc(SC)ccc1C(=O)Nc1cc(C)ccn1,2.24 µM (active),–
CCOc1ccc(C2C(C(=O)Nc3ccc(Cl)cc3)=C(C)Nc3nc(C(F)(F)F)nn32)cc1 (configuration not stated),inactive,–
Cc1occc1C(=O)Nc1nnc(C2CCCCC2)s1,inactive,–
COc1ccc(-c2nnco2)cc1OC,inactive,–
COc1ccc(/C=N/Nc2nc3ccccc3c(=O)[nH]2)cc1,12.6 µM (active),–
O=C(Nc1ccc(Cl)cn1)Nc1cccs1,inactive,–
COc1ccc(-c2nc3c(c4c2C[C@H](c2ccccc2)OC4)CN(S(=O)(=O)c2c(C)noc2C)CC3)c(C)c1,–,-6.74% [at 9.22 µM] (inactive)
C/C(=N\NS(=O)(=O)c1ccc(Br)cc1)c1cccs1,inactive,–
Cc1cc(C)c2nc(NC(=O)C3CCCO3)sc2c1 (configuration not stated),12.6 µM (active),–
c1ccc(-c2noc(-c3cccs3)n2)nc1,2.82 µM (active),–

Compound,Potency,"activity change, positive = activation"
COc1ccc(CNC(=O)c2cc3c(=O)[nH]c4ccc(C)cc4c3s2)c(OC)c1,inactive,–
COC(=O)c1ccc(Cc2ccccc2)o1,inactive,–
Cc1ccc(NC(=O)CN2CCC(C(N)=O)CC2)cc1[N+](=O)[O-],inactive,–
CN(Cc1ccccc1)C(=O)c1cc2c(=O)n(C)c3ccccc3c2s1,inactive,–
Cc1cccc(NC(=O)Cn2c(=O)n(CCC(C)C)c(=O)c3cccnc32)c1,inactive,–
CC(C)CNC(=O)c1cc(-c2ccc(Br)cc2)on1,12.6 µM (active),–
Cc1ccc(C(C(=O)NCc2ccco2)N(CC2CCCO2)C(=O)Cn2nnc3ccccc32)cc1 (configuration not stated),inactive,–
CCCCOc1ccc(C(=O)Nc2cccc(-c3nc4ccccc4o3)c2C)cc1,inactive,–
Cc1ccc(-c2noc(CSc3nnc(-c4cccs4)n3C)n2)cc1,inactive,–
Cc1nc2ccccc2cc1C(=O)N/N=C/c1ccc([N+](=O)[O-])cc1,inactive,–
COc1cccc(NC(=O)N2CCN(C(=O)c3nsc4ccccc34)CC2)c1,inactive,–
Cc1ccc(S(=O)(=O)N2CCc3cc(C(=O)Nc4ccc(Cl)cc4C)ccc32)cc1,inactive,–
Cc1cccc(CSc2ccc(-c3cccs3)nn2)c1,20 µM (active),–
COc1ccccc1CNC(=O)c1ccc(NC(=O)N2CC(C)Sc3ccccc32)cc1 (configuration not stated),inactive,–
COc1cc(CN(CC2CCCO2)C(=O)c2ccccc2F)cc(OC)c1OC (configuration not stated),inactive,–
COCc1nnc(NC(=O)c2ccc3c(c2)OCO3)s1,14.1 µM (active),–
COc1ccc(C)cc1-n1c(-c2ccc(C)cc2)cc2c1CC(C)(C)CC2=O,inactive,–
CC(=O)c1ccc(NC(=S)NC(=O)CC(C)C)cc1,7.94 µM (active),–
COCC(=O)N=Nc1c(O)[nH]c2ccccc12,inactive,–
O=C(CS(=O)(=O)Cc1ccccc1)NCC1CCCO1 (configuration not stated),inactive,–
CC(=O)N1CCc2cc(Br)cc(S(=O)(=O)CCC(=O)NCCc3ccc(Cl)cc3)c21,inactive,–
CSc1ccc(C#N)cc1NC(=O)c1cccc(Cl)c1,inactive,–
COc1ccc(-c2noc(CN(C)S(=O)(=O)c3ccc(C)cc3)n2)cc1,inactive,–

Compound,Potency,"activity change, positive = activation"
Cc1cccc(NC(=O)CSc2nc3c(oc4ccccc43)c(=O)n2-c2ccc(F)cc2)c1,inactive,–
COC(=O)CCC(=O)N1CCCC(CO)(Cc2ccccc2)C1 (configuration not stated),14.1 µM (active),–
Cc1cccc(Cn2c(SCc3ccc(C(=O)N4CCC(C)CC4)cc3)nc3ccncc32)c1,inactive,–
O=S(=O)(Nc1ccccn1)c1ccc(Oc2ccccc2)cc1,inactive,–
COc1cccc(CNC(=O)C(NS(=O)(=O)c2ccc3nc(C)sc3c2)C(C)C)c1 (configuration not stated),inactive,–
Cc1c(CNC2CCCCC2)c(C(=O)O)c(C)n1Cc1cccc(Cl)c1,inactive,–
COc1ccc(CCNC(=O)Cn2c(=O)n(-c3ccccc3)c(=O)c3c(C)c(C)sc32)cc1OC,inactive,–
COc1ccccc1N1CCN(C(=O)c2cn(-c3ccccc3)nc2-c2cccnc2)CC1,22.4 µM (active),–
COc1cc(C)c(Cl)cc1S(=O)(=O)n1ccnc1,inactive,–
Cc1cc(Nc2ccccc2)n(CCC#N)n1,inactive,–
Cc1ccc(NC(=O)C(Cc2ccccc2)NS(=O)(=O)c2ccc3c(c2)oc(=O)n3C)cc1C (configuration not stated),inactive,–
COc1ccc(CNc2nc(-c3ccccc3)nn2C(=O)c2ccccc2OC)cc1,inactive,–
Cc1cccc(NC(=O)c2ccc3ccccc3n2)n1,12.6 µM (active),–
CCOC(=O)c1sc(NC(=O)COc2ncnc3ccccc23)c(C(=O)OCC)c1C,inactive,–
CS(=O)(=O)n1nc(-c2ccccc2)nc1NCc1ccco1,inactive,–
Cc1ccc(OCCn2c(CNc3ccccc3C)nc3ccccc32)cc1,inactive,–
COc1ccc(-c2csc(NC(=O)c3ccc(N4C(=O)CCC4=O)cc3)n2)cc1OC,inactive,–
CCc1ccc(S(=O)(=O)c2nnn3c2nc(NCc2ccccc2OC)c2cc(Cl)ccc23)cc1,inactive,–
CCOc1ccc(S(=O)(=O)N(CC(=O)NCCSCc2ccc(C)cc2)c2ccccc2)cc1,inactive,–
CC(=O)C1C(c2cccc(Oc3ccccc3)c2)NC(=O)NC1(O)C(F)(F)F (configuration not stated),inactive,–
O=C(Nc1ccc2oc(-c3ccc(O)c(Br)c3)nc2c1)c1cc2ccccc2o1,inactive,–
NS(=O)(=O)c1ccc(NC(=O)COc2ccc(S(=O)(=O)NC3CCCCC3)cc2)cc1,inactive,–
Cc1ccc(-c2cc(-c3coc4ccccc4c3=O)c3c(n2)-c2cc(Cl)ccc2OC3)cc1,inactive,–

Compound,Potency,"activity change, positive = activation"
Cc1ccc(NC(=O)NC(=O)N(C2CCCCC2)S(=O)(=O)c2ccccc2)cc1,7.94 µM (active),–
O=C(CSc1cccc[n+]1[O-])c1ccc(Cl)cc1,inactive,–
CCOc1ccc(OCC)c(NC(=O)CN(c2ccc(C)cc2)S(=O)(=O)c2c(C)n[nH]c2C)c1,inactive,–
O=C(CSc1nnc(-c2ccncc2)o1)NCc1ccc(Cl)cc1,inactive,–
COC(=O)CSc1nc(C)c2ccc(OC)cc2n1,inactive,–
COc1ccc(C2=Nc3cc(C)ccc3OC2)cc1,2.82 µM (active),–
Cn1c(CN2CCOCC2)nc2cc(NC(=O)c3ccc(Cl)cc3)ccc21,inactive,–
C/C=C/c1ccc(OCCOc2ccc(C=O)cc2OC)c(OC)c1,inactive,–
CC(C)CNC(=S)Nc1ccc(F)cc1,inactive,–
S=C(Nc1ccc(Br)cc1Cl)NC1CCN(Cc2ccccc2)CC1,inactive,–
c1ccc2sc(NN=C3CCCC3)nc2c1,3.16 µM (active),–
Cc1ccc2nc(COc3ccc(N(C)S(=O)(=O)c4ccccc4)cc3)cc(=O)n2c1,inactive,–
Cc1cc([N+](=O)[O-])ccc1NC(=O)C1CCCO1 (configuration not stated),inactive,–
CCN(CC)S(=O)(=O)c1cccc(C(=O)Nc2ccccc2)c1,inactive,–
CCOc1ccccc1C(=O)NC1(C(F)(F)F)NC(=O)N(CCc2ccc(OC)c(OC)c2)C1=O (configuration not stated),inactive,–
O=C(CSc1ccsc1[N+](=O)[O-])N1CCCCC1,inactive,–
Cc1ccc(C)c(CN2C(=O)c3ccccc3S(=O)c3ccc(C(=O)N4CCOCC4)cc32)c1 (configuration not stated),inactive,–
CCN(CC)S(=O)(=O)c1ccc2c(c1)N(CC(=O)NCC(C)c1ccccc1)C(=O)CO2 (configuration not stated),inactive,–
COc1ccc(CNC(=O)Cn2nnc(-c3ccc(S(C)(=O)=O)cc3)n2)cc1,inactive,–
CCC1CCCCN1C(=O)Cn1c(=O)n(CCCCCC(=O)NCc2ccccc2)c(=O)c2sccc21 (configuration not stated),inactive,–
